This is a sample that favours compounds with a hit; in the whole collection about 15% have one here.
ALOX12 inh: Primary qHTS assay for inhibitors of human arachidonate 12S-lipoxygenase (ALOX12): Round 2; Polyunsaturated fatty acid lipoxygenase ALOX12 (Homo sapiens), P18054; purified 12hLO, xylenol orange hydroperoxide absorbance; Potency, µM (doses to about 108 µM), inactives show at the top dose activity change, negative = inhibition, actives largely listed as inhibitors; 580,000 compounds, 1.1% hits; AID 1671190, 2021
Target sequence (P18054 whole entry, looked up): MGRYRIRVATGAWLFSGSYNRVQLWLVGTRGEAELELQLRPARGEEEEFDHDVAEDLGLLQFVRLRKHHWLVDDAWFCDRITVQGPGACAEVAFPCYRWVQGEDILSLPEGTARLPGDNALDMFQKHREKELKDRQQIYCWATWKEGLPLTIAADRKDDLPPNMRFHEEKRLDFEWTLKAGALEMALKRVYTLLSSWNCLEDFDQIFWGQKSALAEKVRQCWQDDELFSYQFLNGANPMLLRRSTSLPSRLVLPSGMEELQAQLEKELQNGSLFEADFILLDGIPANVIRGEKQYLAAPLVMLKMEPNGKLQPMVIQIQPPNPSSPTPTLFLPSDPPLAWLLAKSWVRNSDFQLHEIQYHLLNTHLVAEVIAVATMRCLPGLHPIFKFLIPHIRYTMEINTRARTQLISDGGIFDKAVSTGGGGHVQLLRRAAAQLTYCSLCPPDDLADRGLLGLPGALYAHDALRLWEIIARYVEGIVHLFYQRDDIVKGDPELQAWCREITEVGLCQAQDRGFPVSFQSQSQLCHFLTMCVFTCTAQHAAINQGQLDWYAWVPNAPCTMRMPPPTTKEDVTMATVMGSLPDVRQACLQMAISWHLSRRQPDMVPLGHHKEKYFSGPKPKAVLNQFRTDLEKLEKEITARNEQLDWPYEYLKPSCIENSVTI
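Hydroperoxide product was detected by ferrous iron/xylenol orange as the 573 to 405 nm absorbance ratio. Arachidonic acid at 40 uM (final) was turned over for 30 min at room temperature by 150 nM human 12hLO, pH 7.0 Hepes buffer, after 15 min compound preincubation.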
RORg inh: qHTS for inhibitors of ROR gamma transcriptional activity | Nuclear receptor ROR-gamma (Mus musculus), P51450 | AID 2551, 2010 | 310,000 compounds, 5.4% hits | Potency, µM (highest dose often 53.6 µM), for inactives: at the top dose activity change, negative = inhibition, hits mostly inhibitors | Drosophila S2 Gal4-RORgamma UAS-luciferase reporter, 20 h; also: nearly all actives have a fitted effect of over 60% in size
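A Gal4/UAS one-hybrid system in insect cells: metallothionein-promoter Gal4–ROR gamma fusion plus Photinus luciferase reporter. Copper sulfate 700 uM final, 20 hr ambient incubation, luminescent detection after 10 min with reagent.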
DT40 TDP1 CPT: qHTS for Inhibitors of human tyrosyl-DNA phosphodiesterase 1 (TDP1): qHTS in cells in presence of CPT | chicken DT40 Tdp1-/-;hTDP1 cells + 20 nM CPT, ATP luminescence, 48 h | Potency, µM (doses to about 46.2 µM), for the others: top-dose activity change, negative = growth inhibition, usual class: inhibitors | 420,000 compounds, 12% hits | AID 686979, 2013; also: nearly all actives have a fitted effect of over 55% in size
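Cell growth measured by CellTiter-Glo luminescence after a minimum 48 h, 37 C compound exposure with 20 nM CPT in Tdp1-knockout DT40 cells stably expressing hTDP1, seeded 400/well; qHTS titration format.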
DT40 TDP1 no CPT: qHTS for Inhibitors of human tyrosyl-DNA phosphodiesterase 1 (TDP1): qHTS in cells in absence of CPT; DT40 Tdp1-/- hTDP1 cells, no CPT, ATP luminescence, 48 h; AID 686978, 2013; 420,000 compounds, 15% hits; Potency, µM (titrated, usually from 46.2 µM), inactives show at the top dose activity change, negative = growth inhibition, hits mostly inhibitors; also: nearly all actives have a fitted effect of over 55% in size
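Growth of hTDP1-complemented DT40 Tdp1-knockout cells is measured by ATP luminescence after at least 48 hr compound exposure at 37 °C, with DMSO substituting for the 20 nM CPT used in the parallel screen.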
Gal4-VP16 FLuc: VP16 counterscreen qHTS for inhibitors of ROR gamma transcriptional activity; Drosophila S2 Gal4-VP16 UAS-luciferase, luminescence, 20 h; Potency, µM (titrated, usually from 53.6 µM), inactives show top-dose activity, negative = inhibition, most hits filed as inhibitors; 310,000 compounds, 3.5% hits; AID 2546, 2010;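 also: Gal4-VP16 expression switched on by copper sulfate through the metallothionein promoter; nearly all actives have a fitted effect of over 50% in size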
ELG1 repair inh: qHTS screen for small molecules that inhibit ELG1-dependent DNA repair in human embryonic kidney (HEK293T) cells expressing luciferase-tagged ELG1. AID 504467, 2011. 330,000 compounds, 2.3% hits. Potency, µM (titrated, usually from 46.1 µM), without a hit: top-dose activity change, negative = inhibition, hits mostly inhibitors. HEK293T ELG1-luciferase reporter, luminescence, 16 h; DNA damage induced by 5-fluorouridine; also: nearly all actives have a fitted effect of over 55% in size
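Luminescence from the luciferase reporter, measured 30 min after ONE-Glo reagent at room temperature, was the read-out. Beforehand, 2,000 cells per well were exposed for 16 hr at 37 °C to 5-fluorouridine together with compound or vehicle.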
An asterisk follows results filed as active; ? = inconclusive; . = no result given; [ ] = dose if it differs, or a comment. Calls follow the shape of the dose curve; as a rule, active = well fitted curve in the direction sought with a large enough effect; inconclusive = small, poorly fitted or top-dose-only effect, or another doubt; inactive = no such curve, though single readings can be large; an effect the other way counts as inactive or inconclusive. % is scaled to controls: 0 for no effect and ±100 for the full control effect; potency is read from the fitted curve at half-maximal effect.

SMILES | ALOX12 inh | RORg inh | DT40 TDP1 CPT | DT40 TDP1 no CPT | Gal4-VP16 FLuc | ELG1 repair inh
COc1ccc(/C=C2\CCc3ccccc3C2=O)cc1O | ? | ? | 0.52µM* | 0.82µM* | ? | ?
Cc1cccc(Cl)c1NC(=O)N1CCN(c2ccnc3cc(Cl)ccc23)CC1 | 0% | 8% | ? | 13µM* | -4% | 18µM*
O=C(NC1CC1)[C@@H]1CN(Cc2ccc(OC(F)(F)F)cc2)C[C@H]1CO | 10% | . | . | . | . | .
COC(=O)Nc1ccc(C(=O)NCc2ccccc2)cc1 | 11% | . | . | . | . | .
Cc1c(O)ccc2c(-c3ccccc3)cc(=O)oc12 | 104% | 19% | 13µM* | 15µM* | 2% | ?
CC(C)Cc1nc2oc3c(N4CCN(CCO)CC4)ncnc3c2c2c1CCCC2 | -15% | ? | 13µM* | 13µM* | -12% | ?
COc1cccc(OC)c1C(=O)OCc1c(-c2ccccc2)ncc2ccccc12 | 1% | . | 21µM* | 18µM* | . | ?
O=C(c1cc[nH]c1C1CCCNC1)N(Cc1ccc(F)cc1)Cc1cccnc1 (centres undefined) | 58% | . | . | . | . | .
Cc1ccc(CNC(=O)CCSCc2cnn(-c3ccccc3)c2-n2cccc2)cc1 | ? | . | 18µM* | 15µM* | . | .
CC(C)CN1C(=O)C2(CC(=O)Nc3[nH]ncc32)c2ccccc21 (centres undefined) | 7% | . | . | . | . | .
COc1ccc(-c2cc3nc(C)c(CCC(=O)N4CCN(c5ccccc5F)CC4)c(C)n3n2)c(OC)c1 | -5% | . | ? | 29µM* | . | .
COC(=O)c1cc(OC(=O)C(c2ccccc2)c2ccccc2)cc(C(=O)OC)c1 | -1% | . | . | . | . | .
CCC(=O)NC(=S)Nc1ccc(NC(=O)c2ccc(OC)cc2)cc1 | -17% | 2% | 20% | 10% | -2% | 15%
Cc1cc(CN2CCCC(N3CCc4ccccc4C3)C2)cc(C)c1O (centres undefined) | -4% | -16% | 13µM* | ? | -15% | 1%
S=C(Nc1ccc(Br)cc1)N1CCN(c2ccccn2)CC1 | 5% | 11µM* | -29% | -11% | ? | 7%
O=C(Nc1cccc2cccnc12)N1CCCCCC1 | -1% | . | . | . | . | .
CN(C)c1ccc(-c2ccnc3c2CC(C)(C(=O)NCc2ccccc2)O3)cc1 (centres undefined) | -3% | . | 2.9µM* | 5.2µM* | . | .
CCCC(CCC)C(=O)NCc1nnnn1-c1ccc(OCC)cc1 | 6% | . | . | . | . | .
Cc1cc(C)c2sc(NC(=O)c3ccc(N4C(=O)CCC4=O)cc3)nc2c1 | -3% | 0.11µM* | -21% | ? | ? | -8%
N#Cc1ccc(N2CCCn3nc(CCC(=O)N4CCCC4)cc3C2)nc1 | 4% | . | . | . | . | .
CCC(C)(C)C(=O)N1CCn2c(nnc2[C@@H]2C[C@@H](O)CN2Cc2ccccc2)C1 | 5% | . | . | . | . | .
N#Cc1cccc(C(=O)N2CCN(c3oc(C4CC4)nc3C#N)CC2)c1 | 9% | . | . | . | . | .
Cn1c(-c2ccc(F)cc2)cnc1SCC(=O)N1CCCCC1 | 0% | 10µM* | -24% | -18% | ? | ?
C/C(=N\NC(=O)c1ccc(Cl)c(Cl)c1)c1cccc(NC(=O)C(C)C)c1 | 13% | ? | -8% | -23% | ? | -2%
CCSc1nc2ccccc2n1Cc1ccccc1F | 0% | 1% | -23% | ? | -13% | 26%
SMILES | ALOX12 inh | RORg inh | DT40 TDP1 CPT | DT40 TDP1 no CPT | Gal4-VP16 FLuc | ELG1 repair inh
CCCn1nc(SCC(=O)OCC)n2c(=O)c3c(nc12)-c1ccccc1CC3(C)CC (centres undefined) | 3% | . | . | . | . | .
Cc1ccc(-c2nc3ccccc3s2)cc1NC(=O)C(C)C | -1% | . | . | . | . | .
CC(C)(C)NC(=O)CN1C(=O)NC2(CCC(C(C)(C)C)CC2)C1=O (centres undefined) | -12% | . | . | . | . | .
CCCn1c(C)cnc1CC1CCN(C(=O)NC)C1 (centres undefined) | 31% | . | . | . | . | .
Cc1nn(C)c2c1c(C(F)(F)F)cc(=O)n2C(C)C(=O)NCc1ccccc1Cl (centres undefined) | -3% | . | -15% | -5% | . | .
CNC(=S)N1N=C(c2ccc(Br)cc2)CC1c1ccc(OC)cc1 (centres undefined) | ? | ? | ? | 9.2µM* | ? | ?
CCC(=O)N1CCc2cc(S(=O)(=O)CCC(=O)Nc3ccc(Cl)c(C(F)(F)F)c3)ccc21 | -4% | . | 16µM* | 8.2µM* | . | .
CCCCCCCc1ccc(-c2nnc(-c3ccccc3Br)o2)cc1 | 15% | . | . | . | . | .
O=C(CCCl)Nc1ccc2c(c1)CCC2 | 11% | . | . | . | . | .
Cc1cc(C(=O)Cn2nc(C(=O)O)c3ccccc3c2=O)c(C)n1CCc1ccc(F)cc1 | ? | -4% | 16µM* | ? | 18% | ?
CCOc1ccc(/C=C/c2nc(C#N)c(N3CCC(C(N)=O)CC3)o2)cc1 | 4% | . | . | . | . | .
C[C@@H]1CCCCO[C@H](CN(C)S(=O)(=O)c2cccs2)[C@@H](C)CN([C@H](C)CO)C(=O)c2cc(NC(=O)Nc3ccc4c(c3)OCO4)ccc2O1 | 2% | . | ? | ? | . | .
O=C(/C=C/c1ccc2c(c1)OCCCO2)OCc1ccccn1 | -27% | . | . | . | . | .
Cc1noc(C)c1C(=O)Nc1ccc(-n2ccc(C(F)(F)F)n2)cc1 | . | ? | -30% | ? | -27% | 10%
COc1ccc(CCNC(=O)c2ccc(Cl)c(S(=O)(=O)N(C)c3ccccc3)c2)cc1 | -5% | ? | 21µM* | 16µM* | -21% | 16µM*
Cc1cc(NC2CCCCC2)nc2ccccc12 | -5% | -26% | ? | 16µM* | 27% | -14%
O=C(CSc1ccccn1)Nc1ccc2ccccc2c1 | . | ? | . | . | 6% | ?
OC1(c2cccs2)CN(c2ccc(Br)cc2)C2=[N+]1CCCS2 (centres undefined) | 0% | 24% | ? | 15µM* | 0% | ?
S=C(NCCc1ccccc1)Nc1ccc(Cl)cc1NC(=S)NCCc1ccccc1 | 18µM* | . | . | . | . | .
Cc1ccc(NC(=S)NC2CCCC2)cc1C | ? | 2.8µM* | ? | ? | 3.5µM* | ?
